Reference: PubChem BioAssay (Tox21)
Inconclusive results are not listed. Values without a mark were called inactive. Unless noted, calls come from the whole dose curve.

Assay: qHTS assay to identify small molecule agonists of the hypoxia (HIF-1) signaling pathway - cell viability counter screen (AID 1224844); note: nearly all actives have a fitted effect of over 50% in size
Details: HRE-bla ME-180 viability, CellTiter-Glo luminescence, 17 h; series mostly up to 76.8 µM; activity change, negative = cytotoxicity: at the top concentration
In short: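 Viability counter screen: HRE-bla ME-180 cells plated 5 hrs before compound addition, treated 17 hrs at 37C and 5% CO2, then CellTiter-Glo added after the FRET reporter read; luminescence after 30 min.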
% is set by controls: 0 for no effect and ±100 for the full control effect.

| SMILES | activity change, negative = cytotoxicity |
| --- | --- |
| C=C(C)C(=O)OCCOC1CC2CC1C1C=CCC21 (configuration not stated) | -20.3% |
| O=C(O)CCCCCCCCCC(=O)O | -15.8% |
| CC(=O)OC1CCC(C(C)(C)C)CC1 (configuration not stated) | 0.579% |
| CCCCCCCCCCCBr | -3.34% [at 35.3 µM] |
| Cc1cc(=O)oc2cc(O[C@@H]3SC[C@@H](O)[C@H](O)[C@H]3O)ccc12 | 1.11% [at 35.3 µM] |
| CCN1CCN(C(=O)N[C@@H](C(=O)N[C@@H]2C(=O)N3[C@@H]2SC(C)(C)[C@H]3C(=O)O)c2ccccc2)C(=O)C1=O | -3.54% [at 35.3 µM] |
| CC[N+](C)(CC)CC | 7.23% |
| COc1cc(OC)cc(OC)c1 | -1.01% [at 35.3 µM] |
| O=S(=O)(O)c1ccc(Cl)cc1 | 2.92% |
| CC1=C(O)C(=O)CO1 | 6.55% |
| CCOC(=O)CN1CCCC1=O | -0.513% [at 35.3 µM] |

Assay: qHTS assay to identify small molecule agonists of H2AX (AID 1224845; active = well fitted activation curve with a large enough effect in the signal ratio in the repeat runs, not every such curve was filed as active; the % refers to the signal ratio)
Details: CHO-K1 phospho-H2AX Ser139 HTRF, 3 h; series mostly up to 154 µM; activation (H2AX phosphorylation): at the top concentration
In short: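 Wild-type CHO-K1 cells plated overnight, then exposed 3 hr at 37C to compounds at 15 concentrations (0.76% DMSO). Lysed, then HTRF anti-pH2AX(S139)-cryptate/anti-H2AX-d2 detection after 24 hr at room temperature; emissions 665 and 620 nm.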

| SMILES | activation (H2AX phosphorylation) |
| --- | --- |
| Nc1nc(Cl)cc(Cl)n1 | 5.79% |
| CCCC(=O)C(CC)Sc1ccoc1C (configuration not stated) | 5.69% |
| Cc1ccc(O)c(C(=O)c2ccccc2)c1 | 5.85% |
| CCOC(=O)c1ccc(N(C)C)cc1 | -0.297% |
| O=Cc1ccccc1S(=O)(=O)O | 2.24% |
| COc1cc(C(=O)NC2CCCNC2)cc(OC)c1OC (configuration not stated) | 0.508% [at 70.9 µM] |
| Cc1nc2ccc(Cl)cc2[nH]1 | -2.46% |
| COC(=O)C(c1ccccc1Cl)N1CCc2sccc2C1 (configuration not stated) | -1.72% [at 70.9 µM] |
| CC1(C)S[C@@H]2[C@H](NC(=O)Cc3ccccc3)C(=O)N2[C@H]1C(=O)O (tested in a mixture with another compound) | 0.0194% [at 70.9 µM] |
| CCCCC(CC)CCC(CC(C)C)OS(=O)(=O)O (configuration not stated) | 1.84% |
| O=C(O)COc1ccc2ccccc2c1 | 1.2% |
| O=S(=O)(O)CC(O)CCl (configuration not stated) | 1.02% |
| O=C(c1ccccc1)c1cccc(O)c1 | -0.663% |
| O=C1Nc2ccccc2C1=O | -2.31% |
| Cc1cc(N)no1 | -3.58% |
| NNC(=O)OCc1ccccc1 | -1.27% |
| CCCCCCC(O)CO (configuration not stated) | 0.716% |
| C=CCOC(=O)CCCCCCCC | 1.07% |
| Cc1cc(C)c(C)c(C)c1 | 0.605% |
| Cc1cc2c(cc1CC(=O)c1sccc1S(=O)(=O)Nc1onc(C)c1Cl)OCO2 | -1.19% [at 70.9 µM] |
| C=C(C)C(=O)OCCOC1CC2CC1C1C=CCC21 (configuration not stated) | 2.36% |
| O=C(O)CCCCCCCCCC(=O)O | -2.21% |
| CC(=O)OC1CCC(C(C)(C)C)CC1 (configuration not stated) | -2.68% |
| CCCCCCCCCCCBr | -3.14% [at 70.9 µM] |
| Cc1cc(=O)oc2cc(O[C@@H]3SC[C@@H](O)[C@H](O)[C@H]3O)ccc12 | -0.637% [at 70.9 µM] |
| CCN1CCN(C(=O)N[C@@H](C(=O)N[C@@H]2C(=O)N3[C@@H]2SC(C)(C)[C@H]3C(=O)O)c2ccccc2)C(=O)C1=O | 0.0707% [at 70.9 µM] |
| CC[N+](C)(CC)CC | -1.29% |
| COc1cc(OC)cc(OC)c1 | -0.787% [at 70.9 µM] |
| O=S(=O)(O)c1ccc(Cl)cc1 | -0.588% |
| CCOC(=O)CN1CCCC1=O | 0.503% [at 70.9 µM] |

Assay: qHTS assay to identify small molecule agonists of the hypoxia (HIF-1) signaling pathway (AID 1224846; active = well fitted activation curve with a large enough effect in the signal ratio in the repeat runs, not every such curve was filed as active; the % refers to the signal ratio)
Details: HRE-bla ME-180 cells, beta-lactamase ratio, 17 h; series mostly up to 76.8 µM; activation: at the top concentration
In short: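 Agonist mode reporter screen. ME-180 cells stably expressing bla under HRE control received test compounds in DMSO for 17 hrs (37C, 5% CO2), and beta-lactamase activity was then detected with the CCF4-AM FRET substrate.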

| SMILES | activation |
| --- | --- |
| Nc1nc(Cl)cc(Cl)n1 | -0.743% |
| Cc1ccc(NC(N)=O)cc1 | -1.49% |
| CCCC(=O)C(CC)Sc1ccoc1C (configuration not stated) | 0.604% |
| Cc1ccc(O)c(C(=O)c2ccccc2)c1 | -1.5% |
| CCOC(=O)c1ccc(N(C)C)cc1 | 1.01% |
| COC(=O)c1c(C)cc(O)c(C)c1O | -0.112% |
| O=Cc1ccccc1S(=O)(=O)O | 0.0081% |
| CC(C)(O)c1ccc(C(C)(C)O)cc1 | 0.202% |
| Cc1nc2ccc(Cl)cc2[nH]1 | -1.45% |
| COC(=O)C(c1ccccc1Cl)N1CCc2sccc2C1 (configuration not stated) | 1.4% [at 35.5 µM] |
| CCCCC(CC)CCC(CC(C)C)OS(=O)(=O)O (configuration not stated) | -0.549% |
| Nc1cc(S(=O)(=O)O)ccc1O | -0.597% |
| O=S(=O)(O)CC(O)CCl (configuration not stated) | 0.204% |
| O=C(c1ccccc1)c1cccc(O)c1 | 0.444% |
| O=C1Nc2ccccc2C1=O | -0.008% |
| Cc1cc(N)no1 | 4.44% |
| CCCCCCC(O)CO (configuration not stated) | 0.424% |
| C=CCOC(=O)CCCCCCCC | -0.57% |
| Cc1cc2c(cc1CC(=O)c1sccc1S(=O)(=O)Nc1onc(C)c1Cl)OCO2 | 0.697% [at 35.5 µM] |
| C=C(C)C(=O)OCCOC1CC2CC1C1C=CCC21 (configuration not stated) | 0.0441% |
| O=C(O)CCCCCCCCCC(=O)O | -1.44% |
| CC(=O)OC1CCC(C(C)(C)C)CC1 (configuration not stated) | -0.364% |
| CCCCCCCCCCCBr | 1.62% [at 35.5 µM] |
| Cc1cc(=O)oc2cc(O[C@@H]3SC[C@@H](O)[C@H](O)[C@H]3O)ccc12 | -0.674% [at 35.5 µM] |
| CC[N+](C)(CC)CC | -1% |
| COc1cc(OC)cc(OC)c1 | -1.21% [at 35.5 µM] |
| O=S(=O)(O)c1ccc(Cl)cc1 | 0.147% |
| CC1=C(O)C(=O)CO1 | 0.0114% |
| CCOC(=O)CN1CCCC1=O | -0.898% [at 35.5 µM] |

Assay: qHTS assay to identify small molecule agonists of H2AX - cell viability counter screen (AID 1224847); note: top concentration of the series differs between compounds; nearly all actives have a fitted effect of over 30% in size
Details: CHO-K1 viability, CellTiter-Glo luminescence, 3 h; series mostly up to 154 µM; activity change, negative = cytotoxicity: at the top concentration
In short: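 Cytotoxicity counter screen in wild-type CHO-K1 cells: a 3 hr compound treatment at 37C across 15 concentrations, followed by CellTiter-Glo luminescence to gauge viable cells.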

| SMILES | activity change, negative = cytotoxicity |
| --- | --- |
| Cc1ccc(NC(N)=O)cc1 | 2.86% |
| CCOC(=O)c1ccc(N(C)C)cc1 | -1.04% |
| COC(=O)c1c(C)cc(O)c(C)c1O | -12.5% |
| COc1cc(NS(=O)(=O)c2ccc(N)cc2)ncn1 | 0.469% [at 70.9 µM] |
| Clc1ccc2c(c1)Nc1ccccc1S2 | -7.17% [at 70.9 µM] |
| O=Cc1ccccc1S(=O)(=O)O | 6.35% |
| CC(C)(O)c1ccc(C(C)(C)O)cc1 | -0.623% |
| COc1cc(C(=O)NC2CCCNC2)cc(OC)c1OC (configuration not stated) | 5.8% [at 70.9 µM] |
| Cc1nc2ccc(Cl)cc2[nH]1 | 1.49% |
| COC(=O)C(c1ccccc1Cl)N1CCc2sccc2C1 (configuration not stated) | -6.81% [at 70.9 µM] |
| CC1(C)S[C@@H]2[C@H](NC(=O)Cc3ccccc3)C(=O)N2[C@H]1C(=O)O (tested in a mixture with another compound) | 8.27% [at 70.9 µM] |
| CCCCC(CC)CCC(CC(C)C)OS(=O)(=O)O (configuration not stated) | -1.34% |
| Nc1cc(S(=O)(=O)O)ccc1O | 0.301% |
| O=C(O)COc1ccc2ccccc2c1 | 4.8% |
| O=S(=O)(O)CC(O)CCl (configuration not stated) | 0.182% |
| O=C1Nc2ccccc2C1=O | -0.755% |
| Cc1cc(N)no1 | -1.69% |
| NNC(=O)OCc1ccccc1 | -0.307% |
| CCCCCCC(O)CO (configuration not stated) | 0.445% |
| C=CCOC(=O)CCCCCCCC | 8.71% |
| Cc1cc2c(cc1CC(=O)c1sccc1S(=O)(=O)Nc1onc(C)c1Cl)OCO2 | 0.644% [at 70.9 µM] |
| C=C(C)C(=O)OCCOC1CC2CC1C1C=CCC21 (configuration not stated) | -3.6% |
| CCCCCCCCCCCBr | 1.65% [at 70.9 µM] |
| Cc1cc(=O)oc2cc(O[C@@H]3SC[C@@H](O)[C@H](O)[C@H]3O)ccc12 | -1.74% [at 70.9 µM] |
| CCN1CCN(C(=O)N[C@@H](C(=O)N[C@@H]2C(=O)N3[C@@H]2SC(C)(C)[C@H]3C(=O)O)c2ccccc2)C(=O)C1=O | -0.401% [at 70.9 µM] |
| COc1cc(OC)cc(OC)c1 | 1.12% [at 70.9 µM] |
| CC1=C(O)C(=O)CO1 | 4.17% |
